PubChem BioAssay AID1159580 (chemical genetic matrix, 2015)
In all, about 5,500 compounds went through this assay and about 2,000 (36%) were called active. Not shown: some 18% with an inconclusive outcome. No stated cut-off is given here; in the data, active means normalized growth mostly below about 0.91 (no sharp cut-off); inconclusive means no clear call, values can overlap the other calls; inactive means mostly above about 0.92. Some of the results follow.

Experiment: chemical genetic growth profiling, strain panel (AID 1159580);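 further: tested at 20 µM; growth read once vehicle control cultures reached saturation at 30 °C; 1 = growth at the plate median or of vehicle wells; lower values mean less growth of the strain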
Conditions: S. cerevisiae deletion strains, growth OD
[1] = locus YHR030C, strain SLT2, hits give low values
[2] = locus YHR079C, strain IRE1, hits give low values
[3] = locus YJL095W, strain BCK1, hits give low values
[4] = locus YJR066W, strain TOR1, hits give low values
[5] = locus YLR113W, strain HOG1, hits give low values
[6] = locus YNL183C, strain NPR1, hits give low values
[7] = locus YOR231W, strain MKK1, hits give low values
[8] = locus YPL256C, strain CLN2, hits give low values

Measured: normalized growth

COc1ccc(-c2oc3ccccc3c(=O)c2OC)cc1
inactive: [1] 0.882 | [2] 0.897 | [3] 0.909 | [4] 0.829 | [5] 0.934 | [6] 0.836 | [7] 0.901 | [8] 0.894

COc1ccc(-c2oc3cc(OC)c(OC)c(OC)c3c(=O)c2OC)cc1OC
inactive: locus YAL021C, strain ccr4, hits give low values 0.98 | locus YAL026C, strain drs2, hits give low values 0.957 | locus YAL030W, strain snc1, hits give low values 0.979 | locus YBL061C, strain skt5, hits give low values 0.998 | locus YBR009C, strain hhf1, hits give low values 0.966 | locus YBR023C, strain chs3, hits give low values 0.986 | locus YBR171W, strain sec66, hits give low values 0.972 | locus YBR231C, strain swc5, hits give low values 0.968 | locus YBR279W, strain paf1, hits give low values 0.983 | locus YCL011C, strain gbp2, hits give low values 0.972 | locus YCL016C, strain dcc1, hits give low values 1 | locus YCL061C, strain MRC1, hits give low values 0.993 | locus YCL069W, strain vba3, hits give low values 0.977 | locus YCR088W, strain abp1, hits give low values 0.976 | locus YDL005C, strain med2, hits give low values 0.981 | locus YDL040C, strain nat1, hits give low values 0.982 | locus YDR001C, strain nth1, hits give low values 0.978 | locus YDR069C, strain doa4, hits give low values 0.972 | locus YDR137W, strain rgp1, hits give low values 0.966 | locus YDR159W, strain sac3, hits give low values 0.966 | locus YDR195W, strain ref2 0.982 | locus YDR297W, strain sur2, hits give low values 0.984 | locus YDR334W, strain swr1, hits give low values 0.97 | locus YDR335W, strain msn5, hits give low values 0.982 | locus YDR392W, strain spt3, hits give low values 0.767 | locus YEL003W, strain gim4, hits give low values 0.973 | locus YEL037C, strain rad23, hits give low values 0.956 | locus YEL061C, strain CIN8 (second series), hits give low values 0.971 | locus YER015W, strain faa2, hits give low values 0.99 | locus YER016W, strain bim1, hits give low values 0.986 | locus YER111C, strain swi4, hits give low values 0.976 | locus YER155C, strain BEM2 (second series), hits give low values 0.932 | locus YFR010W, strain ubp6, hits give low values 0.96 | locus YGL167C, strain pmr1, hits give low values 0.983 | locus YGL173C, strain kem1, hits give low values 0.996 | locus YGL227W, strain vid30, hits give low values 0.976 | locus YGL240W, strain doc1, hits give low values 0.973 | locus YGL253W, strain hxk2, hits give low values 0.92 | locus YHR013C, strain ard1, hits give low values 0.956 | locus YHR027C, strain rpn1, hits give low values 1 | [1] 1.03 | [2] 1.01 | locus YHR142W, strain chs7, hits give low values 0.933 | locus YJL092W, strain hpr5, hits give low values 0.966 | locus YJL095W, strain BCK1 (second series), hits give low values 0.987 | [3] 0.972 | locus YJL115W, strain asf1, hits give low values 0.986 | locus YJL129C, strain trk1, hits give low values 0.979 | locus YJL154C, strain vps35, hits give low values 0.974 | locus YJL164C, strain tpk1, hits give low values 0.974 | locus YJL166W, strain qcr8, hits give low values 0.978 | locus YJL187C, strain SWE1, hits give low values 0.981 | [4] 1 | locus YKL160W, strain elf1, hits give low values 0.998 | locus YKR026C, strain gcn3, hits give low values 0.976 | locus YKR091W, strain srl3, hits give low values 0.985 | locus YLL001W, strain dnm1, hits give low values 1 | locus YLL026W, hits give low values 0.989 | locus YLL041C, strain sdh2, hits give low values 0.977 | locus YLR027C, strain aat2, hits give low values 0.986 | [5] 0.902 | locus YLR221C, strain rsa3, hits give low values 1.01 | locus YLR258W, strain gsy2, hits give low values 0.994 | locus YLR262C, strain YPT6 (second series), hits give low values 0.95 | locus YLR320W, strain mms22, hits give low values 0.99 | locus YLR342W, strain FKS1, hits give low values 0.959 | locus YLR357W, strain rsc2, hits give low values 0.96 | locus YLR370C, strain arc18, hits give low values 0.986 | locus YLR384C, strain iki3, hits give low values 0.996 | locus YML120C, strain ndi1, hits give low values 0.97 | locus YMR058W, strain fet3, hits give low values 0.971 | locus YMR125W, strain sto1, hits give low values 0.964 | locus YMR129W, hits give low values 0.976 | locus YMR205C, strain PFK2, hits give low values 0.997 | locus YMR231W, strain pep5, hits give low values 0.992 | locus YNL071W, strain lat1, hits give low values 0.969 | [6] 0.956 | locus YNL209W, strain ssb2, hits give low values 0.993 | locus YNL248C, strain rpa49, hits give low values 0.967 | locus YNL322C, strain KRE1 (second series), hits give low values 0.989 | locus YNR049C, strain mso1, hits give low values 0.982 | locus YOR001W, strain rrp6, hits give low values 0.938 | locus YOR070C, strain gyp1, hits give low values 0.983 | locus YOR080W, strain dia2, hits give low values 0.987 | locus YOR083W, strain WHI5, hits give low values 0.998 | locus YOR106W, strain vam3, hits give low values 0.991 | [7] 1.02 | locus YOR265W, strain rbl2, hits give low values 0.987 | locus YOR270C, strain vph1, hits give low values 0.863 | locus YOR290C, strain snf2, hits give low values 0.953 | locus YPL051W, strain arl3, hits give low values 1 | locus YPL078C, strain atp4, hits give low values 0.977 | locus YPL106C, strain sse1, hits give low values 0.969 | locus YPL240C, strain hsp82, hits give low values 0.995 | [8] 1
